Hits are enriched below; roughly 28% of the tested compounds scored in any of these assays.
CYP2C9 activ: human CYP2C9 activators, primary screen, biochemical, luminescence; Cytochrome P450 2C9 (Homo sapiens), P11712; recombinant CYP2C9, luciferin-H conversion; stronger effect = higher value; factor 1 = untreated enzyme, 0 = blocked; activation factor at 5 µM; actives 1.4% (n = 96,000); AID 1024, 2008;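 active = activation factor of 2 or more for CYP2C9 at a 5 µM dose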;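 also: 0 = sulfaphenazole-blocked wells and 1 = vehicle-only wells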
PLK1 inh: human PLK1 kinase inhibitors, primary screen, biochemical, TR-FRET | recombinant PLK1 kinase, TR-FRET peptide phosphorylation | inhibition, % at 10 µM | actives 0.53% (n = 97,000) | Serine/threonine-protein kinase PLK1 (Homo sapiens), P53350 | AID 619, 2007;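 active = inhibition of 50% or more in the single-concentration screen; inactive = inhibition below 50%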;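 also: 0% = DMSO max control and 100% = H-89 dihydrochloride min control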
PLK1 PBD inh: Plk1 polo box domain binding inhibitors, primary screen, biochemical, fluorescence polarization; Plk1 PBD phosphopeptide binding; inhibition, %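 (tested at about 20 µM)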; actives 0.13% (n = 97,000); AID 693, 2007; in the data active = inhibition above about 34%, passing the limit was not always enough
CYP2C19 inh: blockers of cytochrome P450 2C19 activity – biochemical, luminescence, ADME assay, primary screen. CYP2C19 Supersomes, luciferin-H EGE luminescence, 30 min. inhibition, % at 5 µM. actives 21% (n = 96,000);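 active = CYP2C19 inhibition above a set limit at 5 µM in the primary screen, cut at about 50% in these data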;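 also: plate controls were negative control wells for no effect and 2.5 mM tranylcypromine positive control for full effect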
Target sequence (P33261 whole entry, looked up): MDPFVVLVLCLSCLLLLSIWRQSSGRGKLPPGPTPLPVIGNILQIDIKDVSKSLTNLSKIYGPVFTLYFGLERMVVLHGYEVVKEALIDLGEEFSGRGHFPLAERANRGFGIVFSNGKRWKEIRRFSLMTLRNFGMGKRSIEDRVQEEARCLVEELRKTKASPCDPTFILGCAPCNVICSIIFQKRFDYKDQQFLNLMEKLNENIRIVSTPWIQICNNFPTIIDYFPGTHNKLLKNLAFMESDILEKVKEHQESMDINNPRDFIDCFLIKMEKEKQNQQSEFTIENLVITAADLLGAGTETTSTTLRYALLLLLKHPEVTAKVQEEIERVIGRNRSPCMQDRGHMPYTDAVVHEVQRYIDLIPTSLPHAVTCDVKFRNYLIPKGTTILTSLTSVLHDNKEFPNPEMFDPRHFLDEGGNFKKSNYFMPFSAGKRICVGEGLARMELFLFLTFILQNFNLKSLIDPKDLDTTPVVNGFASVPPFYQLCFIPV
CYP2C19 act: human CYP2C19 activators, primary screen, biochemical, luminescence; recombinant CYP2C19, luciferin-H EGE luminescence; stronger effect = higher value; 0 = fully inhibited enzyme, 1 = untreated enzyme; activation factor at 5 µM; 96,000 tested, under 10 active; AID 1025, 2008;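 active = activation factor of at least 2 at 5 µM in the primary screen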;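 also: 0 = wells with 2.5 mM tranylcypromine and 1 = vehicle-only wells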
CYP2C9 inh: blockers of cytochrome P450 2C9 activity – biochemical, luminescence, ADME assay, primary screen | P11712 | CYP2C9 Supersomes, luciferin-H conversion | inhibition, % at 5 µM | actives 20% (n = 96,000) | AID 777, 2007;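 active = blocking of liver enzyme CYP2C9 beyond about 50% at 5 µM, limit read from the data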
Starred values were filed as active, the others as inactive; x = no result shown.

SMILES | CYP2C9 activ | PLK1 inh | PLK1 PBD inh | CYP2C19 inh | CYP2C19 act | CYP2C9 inh
CC(C)NS(=O)(=O)c1ccc(OCC(=O)NCc2ccc3c(c2)OCO3)c(Cl)c1 | 0.1 | -9.6 | -6.1 | 97.4* | 0 | 93.6*
Cc1ccc(C(=O)Oc2cccc(NC(=O)c3cccs3)c2)cc1S(=O)(=O)N1CCOCC1 | 0.4 | -10.6 | 4.5 | 46.3 | 0.5 | 58.2*
COc1ccc(OCC(=O)Nc2cccc3cccnc23)cc1 | 1.4 | x | x | 96.8* | 0 | -40.5
Cc1ccc(NC(=O)CCn2cccc2)cc1C | 0.9 | -9.6 | 13.9 | 85.4* | 0.1 | 9.2
CC(C)(C)c1ccc(CSc2nnc(-c3ccccn3)n2Cc2ccco2)cc1 | 0.1 | -5.9 | -33.2 | 73.3* | 0.3 | 92.6*
Cc1ccc(/C(N)=N/OC(=O)c2cc(-c3ccccc3)nc3ccccc23)cc1 | 0.5 | -10.2 | -1.8 | 13.1 | 0.9 | 54.0*
COc1cc2c(cc1OC)C(C(=O)NC1CC1)C1c3ccccc3CCN1C2=O (stereo not given) | x | 15.4 | -4.0 | x | x | x
O=C(CCC(=O)OCCCC(F)(F)C(F)(F)F)Nc1ccc(Cl)cc1Cl | 0.6 | -7.2 | 11.7 | 70.0* | 0.3 | 39.5
Cc1ccc(NC2=C(Cl)C(=O)OC2OC(=O)c2ccco2)c(C)c1 (stereo not given) | x | -6.8 | -6.4 | x | x | x
O=C(CCCn1c(=O)[nH]c2ccsc2c1=O)NCc1cccs1 | 0.7 | -4.8 | -3.8 | 7.4 | 0.9 | 27.6
O=C(Cn1c(=O)sc2ccccc21)Nc1ccccc1 | 0.4 | 2.6 | 2.3 | 43.4 | 0.6 | 60.1*
Cc1ccc(NC(=O)c2cc(-c3ccco3)on2)cc1C | 1.5 | -1.7 | 9.3 | -17.9 | 1.2 | -50.5
CC(=O)OCCN(Cc1ccccc1)Cc1ccc2c(c1)OCO2 | 0.2 | -13.8 | -1.2 | 99.4* | 0 | 84.4*
c1ccc(-c2oc3ncnc(NCCN4CCOCC4)c3c2-c2ccccc2)cc1 | 0 | -7.7 | 3.7 | 82.9* | 0.2 | 97.9*
Cc1ccc2c(c1)N(CC(=O)N1CCc3ccccc3C1)C(=O)CO2 | 0.8 | -8.9 | -15.1 | 84.5* | 0.2 | 24.9
CCN(C1CCCCC1)S(=O)(=O)c1cn(C)c(=O)n(C)c1=O | 0.9 | -5.4 | -2.5 | 11.8 | 0.9 | 10.7
COc1cc(NC(=S)Nc2cccc(Cl)c2Cl)c(OC)cc1Cl | 1.1 | -8.1 | 2.6 | 8.6 | 0.9 | -5.9
COc1ccc(NC(=O)Cn2c(=O)sc3ccccc32)cc1 | 0.8 | 3.8 | 9.6 | 46.3 | 0.5 | 16.7
CCOCC(=O)Nc1nc2c(s1)C(=O)CC(C)(C)C2 | 1 | 41.4 | 10.3 | 0.3 | 1 | -0.9
COc1ccc(C(=O)NCCc2nnc(SCC(=O)Nc3ccccc3)n2C)cc1 | 0.6 | -3.8 | -30.4 | 11.8 | 0.9 | 37.3
Cc1cc(C)c2c(CC(=O)NCc3ccco3)coc2c1 | 1.6 | 5.8 | 21.7 | 89.2* | 0.1 | -57.6
CCC(C(=O)Nc1nc(C)cs1)c1ccccc1 (stereo not given) | 0.7 | -8.5 | 4.9 | 21.5 | 0.8 | 32.6
Cc1cnc(C(=O)Nc2cccc3cccnc23)cn1 | 1.3 | 0.0 | 13.8 | -17.1 | 1.2 | -27.4
Cc1cc(C(=O)CSc2ccc(F)cc2)cc(C)c1OC(=S)N(C)C | 0.2 | -3.6 | 0.5 | 93.5* | 0.1 | 81.2*
O=C(COc1ccccc1)N1CCN(S(=O)(=O)Cc2ccccc2)CC1 | 0.8 | -13.9 | -0.2 | 33.5 | 0.7 | 21.9
SMILES | CYP2C9 activ | PLK1 inh | PLK1 PBD inh | CYP2C19 inh | CYP2C19 act | CYP2C9 inh
CCc1nnc(NC(=O)C2CCN(c3nc(C)cc(C)n3)CC2)s1 | 0.8 | -14.4 | 4.3 | -2.7 | 1 | 24.1
COc1ccc2cnn(-c3ccccc3)c(=O)c2c1OC | 0.9 | 27.0 | -3.7 | 4.9 | 1 | 13.6
CC(C)n1c(CCC(=O)O)ccc1-c1ccccc1 | 0.9 | -11.6 | -7.0 | 13.8 | 0.9 | 10.9
Fc1cccc(Cl)c1CSc1nnnn1-c1ccc2c(c1)OCO2 | 0.6 | -2.0 | 11.4 | 92.0* | 0.1 | 38.3
CC12CCC(c3c(C(=O)Nc4nccs4)nn(-c4ccccc4)c31)C2(C)C (stereo not given) | 0.3 | -6.8 | 5.9 | 49.5 | 0.5 | 74.2*
CCN(CC)S(=O)(=O)c1ccc(N2CCCCC2)c(C(=O)Nc2ccccc2N2CCOCC2)c1 | 0.6 | -18.4 | 18.1 | 59.2* | 0.4 | 36.5
O=C(CCC1N=C2c3ccccc3N=C(SCc3ccccc3Cl)N2C1=O)NCc1ccco1 (stereo not given) | 0.4 | -6.2 | -8.4 | 28.7 | 0.7 | 59.8*
COc1ccc(CCNC(=O)C(C)Sc2ccccc2)cc1OC (stereo not given) | 0.4 | -4.6 | -4.7 | 56.0* | 0.4 | 63.8*
CC(=O)OC(C(=O)NC1CCCCC1)c1ccc(Cl)cc1 (stereo not given) | 1.5 | -12.7 | 18.2 | 16.8 | 0.8 | -49.9
c1ccc(C(c2c[nH]c3ccccc23)c2c[nH]c3ccccc23)nc1 | 0.1 | 1.9 | 13.4 | 53.6* | 0.5 | 94.6*
COc1cccc(-n2nc(C(=O)N3CC(C)CC(C)C3)c3ccccc3c2=O)c1 (stereo not given) | 0.4 | -4.6 | -13.2 | 46.9 | 0.5 | 58.4*
O=C(N1CCOCC1)N1CCC(n2nnc3ccccc32)CC1 | 0.6 | x | x | 6.5 | 0.9 | 38.1
COc1ccc(C)cc1NC(=O)CC(O)(C(F)(F)F)C(F)(F)F | 0.9 | 3.7 | 36.1 | 61.5* | 0.4 | 13.6
O=C(COC(=O)c1ccncc1)Nc1cccc(Cl)c1 | 0.1 | 7.0 | -15.2 | 77.5* | 0.2 | 87.4*
S=C1COC(c2ccccc2)N1c1ccccc1 (stereo not given) | x | -4.7 | 12.5 | x | x | x
COCCCN1C(=O)c2ccc(C(=O)NCc3ccco3)cc2C1=O | 0.9 | 3.9 | -15.3 | 6.7 | 0.9 | 8.9
Cc1ccc(S(=O)(=O)N2CCN(S(=O)(=O)c3ccccc3)C2)cc1 | 0.4 | 2.8 | 1.9 | 56.2* | 0.4 | 57.4*
Cc1cccc(OCC(=O)NNc2c3ccccc3nc3ccccc23)c1 | 2* | -11.3 | 17.4 | 4.8 | 1 | -95.2
Cc1cc(C(=O)OCC(=O)NCCc2ccccc2)c(C)o1 | 0.1 | -6.2 | 24.3 | 76.0* | 0.2 | 87.6*
COc1ccccc1NC(=S)N1CCC(c2nc3cc(C)c(C)cc3[nH]2)CC1 | 0.8 | -3.8 | -1.5 | 22.1 | 0.8 | 19.8
COc1ccc(C(=O)Nc2ccc3oc(Cc4ccc(Cl)cc4)nc3c2)cc1OC | 0.8 | -18.7 | 19.7 | 9.9 | 0.9 | 20.6

Source: PubChem
